Assay results from article PMC3737563, “Investigation of DNA sequence recognition by a streptomycete MarR family transcriptional regulator through surface plasmon resonance and X-ray crystallography”.

Each sequence was assayed against T1, SCO3205 (MarR family regulator) (Streptomyces coelicolor, UniProt Q9KYU1 1-163) (assay: SPR (ReDCaT); 100 nM SCO3205 dimer; HBS-EP+ buffer: 10 mM HEPES pH 7.4, 150 mM NaCl, 3 mM EDTA, 0.05% (v/v) surfactant P20; 20 C; Biacore T200, ReDCaT SA chip; high values mean tight binding). Settings: protein: recombinant; tags: N-terminal His tag plus TEV site, not removed; chain copies: 2; label: biotin linker S6 hybridised to overhang; dsDNA, one strand shown.
T1 sequence: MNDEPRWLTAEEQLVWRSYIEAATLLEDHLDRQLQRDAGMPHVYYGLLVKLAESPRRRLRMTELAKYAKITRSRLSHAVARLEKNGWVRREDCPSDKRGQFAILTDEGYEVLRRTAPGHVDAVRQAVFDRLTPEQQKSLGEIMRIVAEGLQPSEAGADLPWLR
ACGCCGATTTTGTTTAATGTTCAAGGAAC was tested, and the binding signal was 109.7 ± 0.566 %Rmax.
TCAATCTACGCCGATTTTGTTTAATGTTC was tested, and the binding signal was 5 %Rmax.
CGAGACGGTTCCTTGAACATTAAA was tested, and the binding signal was 22 %Rmax.
Work on AAGAAGTTCAAGCTTCAACCAAAA yielded a binding signal of 95.2 %Rmax.
ACGGCACGTAAAGATTGAGAGTTCAAGTATTGGA gave a binding signal of 116 %Rmax.
CGAGACGGTTCCTTGAACATTAAACAAAAT showed a binding signal of 102 %Rmax.
For ACGCCGATTTTGTTTAATGTTC, the binding signal was 5.1 %Rmax.
Work on ACGCCGATTTTGTTTAATGTTCAA yielded a binding signal of 29.9 %Rmax.
ACTCCAATACTTGAACTCTCAATCTTTA was tested, and the binding signal was 115 %Rmax.
ACGGCACGTAAAGATTGAGAGTTCAAGTATTG was tested, and the binding signal was 112 %Rmax.
ACTCCAATACTTGAACTCTCAATCTTTACGTGCCGT was tested, and the binding signal was 115 %Rmax.
CGAGACGGTTCCTTGAACATTAAACAAAATCGGC showed a binding signal of 112 %Rmax.
ACTCCAATACTTGAACTCTCAATCTTTACGTGCC was tested, and the binding signal was 110 %Rmax.
Sequence TACTTGAACTCTCAATCTTTACGTGCCGT has a binding signal of 113.9 ± 0.424 %Rmax.
In the case of ACTCCAATACTTGAACTCTCAATCTT, the binding signal is reported as 116 %Rmax.
ACTCCAATACTTGAACTCTCAATCTTTACG showed a binding signal of 119 %Rmax.
With TTTTGTTTAATGTTCAAGGAACCGTCTCG the binding signal was 127.2 ± 0.636 %Rmax.
ACGCCGATTTTGTTTAATGTTCAAGGAACCGTCT was tested, and the binding signal was 118 %Rmax.
In the case of ACGGCACGTAAAGATTGAGAGTTCAAGTATTGGAGT, the binding signal is reported as 110 %Rmax.
Sequence ACTCTCAATCTTTACGTGCCGTCAATCTA has a binding signal of 3.05 ± 0.354 %Rmax.
For CAATACTTGAACTCTCAATCTTTA, the binding signal was 101 %Rmax.
With ACGGCACGTAAAGATTGAGAGTTCAAGTAT the binding signal was 87.9 %Rmax.
GACCTGTTCAAAGCTCAAGCAGAA gave a binding signal of 48.5 %Rmax.
ACTCCAATACTTGAACTCTCAATC gave a binding signal of 92.7 %Rmax.
ACGCCGATTTTGTTTAATGTTCAAGGAACC gave a binding signal of 117 %Rmax.
Sequence ACGGCACGTAAAGATTGAGAGTTCAA has a binding signal of 4.7 %Rmax.
ACTCCAATACTTGAACTCTC showed a binding signal of 7.8 %Rmax.
CGAGACGGTTCCTTGAACATTAAACAAAATCGGCGT showed a binding signal of 108 %Rmax.
For ACTCCAATACTTGAACTCTCAATCTTTAC, the binding signal was 115.8 ± 0.283 %Rmax.
TTGATGTTGAATGTTCAACCAGTC showed a binding signal of 118 %Rmax.
Sequence CGAGACGGTTCCTTGAACATTAAACA has a binding signal of 68.6 %Rmax.
Work on ACTCCAATACTTGAACTCTCAATCTTTACGTG yielded a binding signal of 108 %Rmax.
ACTCCAATACTTGAACTCTCAA was tested, and the binding signal was 41.3 %Rmax.
For ACGGCACGTAAAGATTGAGAGTTCAAGT, the binding signal was 80.4 %Rmax.
CGAGACGGTTCCTTGAACATTAAACAAA was tested, and the binding signal was 68.4 %Rmax.
CGAGACGGTTCCTTGAACATTAAACAAAATCG was tested, and the binding signal was 108 %Rmax.
Sequence ACGCCGATTTTGTTTAATGTTCAAGG has a binding signal of 81 %Rmax.
ACGCCGATTTTGTTTAATGTTCAAGGAA was tested, and the binding signal was 94 %Rmax.
In the case of CATGGCTACTCCAATACTTGAACTCTCAA, the binding signal is reported as 35.7 ± 0.566 %Rmax.
In the case of ACGCCGATTTTGTTTAATGTTCAAGGAACCGT, the binding signal is reported as 110 %Rmax.
